D1 antag = antagonists of human D1 dopamine receptor | P21728 | HEK293 TREx D1 cells, calcium flux, dopamine EC80; active compounds read low | activity change, negative = inhibition, % at 10 µM | 360,000 compounds, 3.2% hits | AID 504652; in the data active means activity change below about -30%
Target sequence (P21728 whole entry, looked up): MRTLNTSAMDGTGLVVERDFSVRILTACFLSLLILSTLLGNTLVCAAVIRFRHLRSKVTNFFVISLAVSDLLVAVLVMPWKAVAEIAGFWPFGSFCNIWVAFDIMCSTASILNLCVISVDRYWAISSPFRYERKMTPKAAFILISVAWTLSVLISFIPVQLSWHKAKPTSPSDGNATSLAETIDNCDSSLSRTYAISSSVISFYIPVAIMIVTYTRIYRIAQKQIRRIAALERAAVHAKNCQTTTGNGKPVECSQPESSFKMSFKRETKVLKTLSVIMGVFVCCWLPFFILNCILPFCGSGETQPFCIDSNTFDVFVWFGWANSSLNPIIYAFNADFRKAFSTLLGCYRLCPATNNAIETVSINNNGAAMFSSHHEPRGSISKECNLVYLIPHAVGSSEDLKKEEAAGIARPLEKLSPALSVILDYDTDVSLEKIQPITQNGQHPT
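After overnight tetracycline induction at 30 C, force-coupled D1 HEK293 cells took up a no-wash calcium dye at room temperature. Compounds were added and monitored 180 s, and the response to EC80 dopamine was then recorded.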
TRPV1 potentiator = potentiators of human vanilloid receptor 1 (TRPV1); TRPV1-expressing cells, Fluo-8 calcium influx, capsaicin EC20 potentiation; potentiation, % at 8.33 µM; 320,000 compounds, 0.02% hits; AID 540277; in the data active means potentiation above about 80%; inconclusive means between about 30% and that limit
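Cells expressing TRPV1 were dye-loaded with Fluo-8 and read kinetically: 10 s baseline, 3 min after compound (agonist portion), then 2 min after EC20 capsaicin (allosteric enhancer portion). Calcium-bound dye fluorescence at 480/520 nm.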
D1 ag = activates the human D1 dopamine receptor; P21728; HEK293 T-REx D1 cells, calcium flux, agonist mode; activation, % at 2 µM; 360,000 compounds, 1% hits; in the data active means activation above about 30%
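Inducible HEK293 T-REx D1 cells, force-coupled to calcium signalling, were plated at 4000 cells/well with tetracycline and held overnight at 30 C. After no-wash calcium dye loading, compound-evoked calcium rise over 180 s flagged agonists.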
TRPV1 ag = activates the human vanilloid receptor TRPV1. TRPV1-expressing cells, Fluo-8 calcium influx, agonist mode. AID 540275. activation, % at 8.33 µM. 320,000 compounds, 0.19% hits; in the data active means activation above about 80%; inconclusive means between about 30% and that limit
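Fluo-8 calcium influx in TRPV1-expressing cells, kinetic read (ex 480/em 520 nm). Compound added and read 3 min for agonist activity, followed by capsaicin at EC20 final and 2 min further read for enhancement.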
D1 PAM = enhances dopamine response at the human D1 receptor; P21728; HEK293 TREx D1 cells, calcium flux, dopamine EC20 potentiation; potentiation, % at 10 µM; 360,000 compounds, 0.036% hits; AID 504651; in the data active means potentiation above about 30%
Numbers stand for hits; - = inactive; ? = inconclusive; . = not tested or not shown. Compounds with a hit are over-represented: about 4.2% of the library has one in this group of screens.

SMILES | D1 antag | TRPV1 potentiator | D1 ag | TRPV1 ag | D1 PAM
CC(=O)Nc1ccc(NC(=O)C(C)OC(=O)/C(C#N)=C/c2ccc(N(C)C)cc2)cc1 (stereo not given) | - | - | 83.8 | - | -
CCc1cccc(NC(=O)CSc2ncc3c(n2)-c2ccc(Cl)cc2N(Cc2ccccc2)S3(=O)=O)c1 | - | . | - | . | -
CCCCN(CC)CCCNC(=O)c1sc2nc(C)cc(C)c2c1-n1cccc1 | - | . | - | . | -
CCc1ccc(C2c3c(-c4ccccc4O)n[nH]c3C(=O)N2Cc2ccncc2)cc1 (stereo not given) | - | . | - | . | -
COc1ccc(NC(=O)c2cnc(SCC(=O)Nc3nc4ccc(C)cc4s3)n(C)c2=O)cc1 | . | . | - | . | -
COc1ccccc1C(=O)NNC(=S)NC(=O)c1cccs1 | - | - | - | - | -
N#CC1CC(c2ccc([N+](=O)[O-])cc2)=NN1c1ccc([N+](=O)[O-])cc1 (stereo not given) | - | - | 34 | - | -
Cc1c(NS(=O)(=O)c2cccc3nsnc23)c(=O)n(-c2ccccc2)n1C | -90 | - | - | - | -
O=S(=O)(c1ccc2c(c1)OCCO2)N1CCN(S(=O)(=O)c2cccc[n+]2[O-])CC1 | - | . | - | . | -
Cn1cccc1/C=C(/C#N)C(N)=S | -49 | - | - | - | -
CCCCNC(=O)C1=CC(c2ccc3c(c2)OCO3)=NS(=O)(=O)N1C | - | . | - | . | -
CCOc1ccc(NC(=O)CCCc2nnc3n(C)c(=O)c4sccc4n23)cc1 | - | . | - | . | -
C[C@H](NC(=O)c1nc[nH]c1C(=O)N[C@@H](Cc1ccccc1)C(=O)OCc1ccccc1)C(=O)OCc1ccccc1 | -31 | - | - | - | -
CN(Cc1ccccc1)Cc1c[nH]c2ccccc12 | -62 | - | - | - | -
CCOc1ccc(C2C(C(N)=O)=C(C)Nc3nc(SCc4ccccc4)nn32)cc1 (stereo not given) | - | . | - | . | -
C=CCOc1ccc(/C=C2\SC(N3CCCCC3)=NC2=O)cc1 | - | - | - | 81.6 | -
CC1(C(=O)NC2CCCCC2)Cc2ccccc2C(=O)N1Cc1ccc(Cl)cc1 (stereo not given) | - | . | - | . | -
O=C(Oc1cc(-c2ccccc2)no1)c1ccc(F)cc1 | -46.6 | - | - | - | -
CN(CCCNC(=O)CCC(=O)N1CCOc2ccc(Cl)cc21)Cc1ccccc1 | -31 | - | - | - | -
O=C1C=C(NC(=O)Nc2ccc(Cl)c(Cl)c2)CCC1 | -54.3 | - | - | - | -
O=C(N/N=C/c1c[nH]c2ccccc12)c1sc2ccccc2c1Cl | -74.8 | - | - | - | -
Cc1ccc(CNC(=O)c2cccc(Nc3nc4ccccc4n4nnnc34)c2)cc1 | - | . | - | . | -
Cc1ccc(S(=O)(=O)N2CCOCC2)cc1NC(=O)c1cc([N+](=O)[O-])ccc1N1CCOCC1 | -69 | - | - | - | -
COc1ccc(NC(=O)Nc2ccc(F)c(Cl)c2)cc1 | -49 | - | - | - | -
O=C1CS/C(=N/N=C2CCCC2)N1 | -48 | - | - | - | -
SMILES | D1 antag | TRPV1 potentiator | D1 ag | TRPV1 ag | D1 PAM
CC(Sc1nc(N)cc(=O)[nH]1)C(=O)Nc1nc2c(s1)CCCC2 (stereo not given) | -41 | - | - | - | -
COc1ccc(CC(=O)Nc2cccc(-c3ccc4nnc(C)n4n3)c2)cc1 | - | - | - | - | -
Cc1cc2nc(/C(C#N)=C\c3ccc(-c4ccccc4C(=O)O)o3)[nH]c2cc1C | - | - | 82 | - | -
CCOc1cccc(C(=O)Nc2ccc(N3CCN(S(C)(=O)=O)CC3)cc2)c1 | - | - | - | - | -
Cc1ccc(NC(=O)Cn2c(=O)n(CCCCC(=O)NCc3ccc4c(c3)OCO4)c(=O)c3ccccc32)cc1 | - | . | - | . | -
Cc1ccccc1OCCn1c(=O)oc2ccccc21 | - | - | - | - | -
Nc1ccc(SCC(=O)Nc2cccc([N+](=O)[O-])c2)cc1 | -49 | - | - | - | -
O=C(CCC(=O)N1CCOc2ccccc21)NCCCN1CCCCC1 | - | - | - | - | -
COc1ccc(-c2noc(N3CCN(c4cccc(Cl)c4)CC3)n2)cc1OC | - | . | - | . | -
O=C(Nc1cccc(Cl)c1)Nc1csc([N+](=O)[O-])c1 | -47.0 | - | - | - | -
CCOC(=O)c1cnn(-c2ccc(OC)cc2)c1C1CCN(C(=O)OC(C)(C)C)CC1 | - | . | - | . | -
COc1ccc(-c2nc(C)c(CCNC(=O)c3ccc(F)c(F)c3)s2)cc1 | - | . | - | . | -
COc1cc(CNC2CCCC2)cc(Cl)c1OCc1ccccc1F | -58 | - | 157 | - | -
Cc1csc(NC(=O)c2cc3c(s2)CCCCC3)n1 | - | - | - | ? | -
O=C(NCCc1nc2ccccc2n1CCOc1ccc(Cl)cc1)C1CCCCC1 | - | - | - | - | -
COc1cc2c(cc1OC)CN(C(=O)c1cccc(S(=O)(=O)N(C)C)c1)CC2 | - | - | - | - | -
Cc1ccc(-n2nc(-c3ccc(OC(F)(F)F)cc3)cc2N)cc1C | -32 | . | - | . | -
COc1ccccc1NC(=O)c1c(C)cc(C)nc1SCC(=O)Nc1cccc(C)c1 | - | . | 72 | . | -
Cc1ccc(C(C)C)c(OCCn2c(=O)oc3ccccc32)c1 | - | - | 37 | - | -
COc1cccc(NC(=S)N(CCCN2CCOCC2)C(C)c2cc3cccc(OC)c3o2)c1 (stereo not given) | -68.5 | - | - | - | -
Cc1ccc(-c2cc(-c3coc4ccccc4c3=O)c3c(n2)-c2ccccc2OC3)cc1 | - | . | - | . | -
CCCCNC(=O)CCc1c(C)nc2c(c(C)nn2-c2ccccc2)c1C | - | - | - | 94 | -
CCc1ccc(/C=C2/SC(N3CCOCC3)=NC2=O)cc1 | - | - | - | 84.8 | -
CC(=O)N/N=C/c1cc(C(C)(C)C)cc(/C=N/NC(C)=O)c1O | - | - | 36 | - | -

Bioassay records from PubChem.
